Among all 48,000 compounds or so, about 13,000 (27%) showed an effect of 50% or more. The list shows a part of the results.

Data on 65 molecules can be found in ChEMBL document CHEMBL3988442, “University of Dundee, Small-Polar-MMV Screening Library” (2021).

The subject of the test is Wolbachia pipientis. The test is described as follows: Anti-Wolbachia Cell-Based Screen. In kind it is functional. Also on record: scale not given: in the data most compounds retested in dose-response had high values. As to conditions: 5 µM.
For the molecule `Cc1cnn(CC2CN(CC(=O)Nc3nnc(C)s3)CCO2)c1` (stereo not given), the “Percent Effect” value is -4.997%.

With `N#Cc1cccnc1N1CCN(C(=O)c2cccs2)CC1`, the “Percent Effect” value is reported as -4.28%.

For `Cc1ccc(OCCC(=O)N(C)CC(=O)Nc2cc(C)on2)c(C)c1`, the “Percent Effect” value is 1.593%.

Regarding `Cc1ccc(CC(=O)N2CCOC(c3ncc(CN(C)C)[nH]3)C2)s1` (stereo not given), the “Percent Effect” value is on record as 104.7%.

Regarding `Cn1cc(CN2CCCN(C(=O)c3cc(Cl)cn3C)CC2)cn1`, the “Percent Effect” value is given as -17.2%.

In the case of `Cc1cc(C#N)ccc1S(=O)(=O)N1CCN(C)Cc2ccccc21`, the “Percent Effect” value is on record as 3.182%.

As to `O=C([C@H]1C[C@H]2OCC[C@H]2N(C(=O)c2ccnnc2)C1)N1CCCCO1`, the “Percent Effect” value is -6.312%.

With `Cn1cc(S(=O)(=O)N2CCCC(Cn3cncn3)C2)cn1` (stereo not given), the “Percent Effect” value is 7.015%.

On to `COCC1CN(C(=O)COc2ccc(C)cc2)Cc2cn(C)nc21.O=C(O)C(F)(F)F` (stereo not given), for which the “Percent Effect” value is on record as -4.21%.

Turning to `CCc1nccn1C1CCCN(C(=O)c2ccc3[nH]nnc3c2)C1` (stereo not given), the “Percent Effect” value is -5.197%.

In the case of `COc1cc(-c2nccn2CCn2cccn2)cc2c1OCO2`, the “Percent Effect” value is on record as -19.98%.

`COC(C)c1noc(CN2CCCNCC2)n1` (stereo not given): the “Percent Effect” value is -0.5202%.

`O=C(c1ccncc1)N1CCCN(Cc2nnc(C3CC3)o2)CC1`: the “Percent Effect” value is given as -12.73%.

Regarding `Cc1ccc(CN(C)Cc2cnc(N3CCOCC3)s2)o1`, the “Percent Effect” value was 116.2%.

Turning to `C1CCC(CSc2nnnn2C2CC2)OC1` (stereo not given), the “Percent Effect” value is reported as -5.592%.

Take `COCCN1CCN(Cc2cccc(OCC(N)=O)c2)CC1C` (stereo not given): the “Percent Effect” value was -2.971%.

For `c1cc(CNCC2CNc3ccnn3C2)cc(N2CCCCC2)n1` (stereo not given), the “Percent Effect” value was determined as 12.93%.

`Cc1ccccc1[C@@H]1CN(C(=O)c2ccc3[nH]nnc3c2)C[C@H]1C(=O)O`: the “Percent Effect” value is recorded as 1.706%.

Regarding `OC1CCCN(Cc2cn(CC3CCN(C4CCSCC4)CC3)nn2)C1` (stereo not given), the “Percent Effect” value was determined as -15.38%.

As to `CNS(=O)(=O)CCCN1CCCC1c1cc(C)on1` (stereo not given), the “Percent Effect” value is on record as -6.242%.

Turning to `c1cc(-c2c[nH]c([C@@H]3COCCN3C3CCOCC3)n2)ccn1`, the “Percent Effect” value was -2.86%.

Take `COc1ccccc1C(O)Cn1cc(C(=O)NCc2ccco2)nn1` (stereo not given): the “Percent Effect” value is recorded as -0.6679%.

Turning to `Cc1ccc(CN2Cc3nnn(C)c3C(COCC3CC3)C2)o1.O=C(O)C(F)(F)F` (stereo not given), the “Percent Effect” value worked out at 1.722%.

As to `CN(Cc1ccc2c(c1)OCO2)Cc1cscn1`, the “Percent Effect” value is 9.115%.

As to `COCC(=O)N1CC[C@]2(O)CCN(C(=O)CCc3ccsc3)C[C@@H]2C1`, the “Percent Effect” value is reported as 120%.

For the molecule `CC(c1nc(C2CC2)no1)N1CCN(CCCN2CCCC2=O)CC1` (stereo not given), the “Percent Effect” value is 95.99%.

In the case of `COc1cc(C)nc(N2CCN(C(=O)CCc3ccsc3)CC2)n1`, the “Percent Effect” value was found to be 17.96%.

Consider `CC(C)c1ncncc1C(=O)N1CCCN(Cc2cccs2)CC1`, for which the “Percent Effect” value stood at 14.44%.

Regarding `CC(NCCCC#N)c1ccc(-c2ccncc2)cc1` (stereo not given), the “Percent Effect” value was -12.76%.

For the molecule `O=C(CCc1cc(Br)cs1)NCCCn1ccnc1`, the “Percent Effect” value came to -0.5451%.

With `CCc1nc2ccccc2c(=O)n1CC1(O)CCNCC1.Cl`, the “Percent Effect” value was found to be 113.9%.

On to `Cc1nnc(CN2CCN(C)C3(CCC(=O)N(CCO)CC3)C2)s1` (stereo not given), for which the “Percent Effect” value is reported as 5.792%.

As to `COCCn1cc(NCc2cccc3cn[nH]c23)cn1`, the “Percent Effect” value is -36.74%.

Consider `COc1ncc(-c2nccn2-c2ccccc2CN2CCOCC2)cn1`, for which the “Percent Effect” value is listed as 4.794%.

`CC(NC(=O)NCc1cccnc1N(C)C)c1cccs1` (stereo not given): the “Percent Effect” value is recorded as 91.27%.

Regarding `O=C(CCNC(=O)C1CCCC1)NCc1ccccc1Cn1cncn1`, the “Percent Effect” value is listed as 1.009%.

Take `Cn1c(C(F)(F)F)nn(CCNC(=O)c2ccccn2)c1=O`: the “Percent Effect” value was -5.949%.

With `Cl.c1nc(CCC2CCCCN2)cc(N2CCCC2)n1` (stereo not given), the “Percent Effect” value is given as 95.63%.

On to `CNCC(=O)NC1CC(C)(C)Cc2nc(C(C)(C)C)ncc21` (stereo not given), for which the “Percent Effect” value worked out at 107.2%.

As to `CCCS(=O)(=O)N1C[C@@H](Oc2ncccc2F)[C@H]2OCCC[C@H]21.O=C(O)C(F)(F)F`, the “Percent Effect” value came out at 117.2%.

For `CCc1ccccc1CNC(=O)CNCC(F)(F)F`, the “Percent Effect” value is -0.7333%.

For `O=C(Nc1c(F)cccc1Oc1ccccc1)C1CCS(=O)(=O)C1` (stereo not given), the “Percent Effect” value is 2.058%.

Take `CC(=O)N1CCC(C(=O)NC2CC(C)(C)Oc3cc(C)ccc32)CC1` (stereo not given): the “Percent Effect” value is listed as -7.853%.

For `COCc1nn(Cc2ccc(Br)s2)c(=O)o1`, the “Percent Effect” value was determined as 93.51%.

Take `CC(C)CC(=O)N(C)Cc1nc(C(F)(F)F)cs1`: the “Percent Effect” value was found to be 105.6%.

As for `Cc1ncc(C(=O)NCCNc2ncccn2)s1`, the “Percent Effect” value came out at 110.1%.

`O=C(c1ccc[nH]1)N1CCC2(CC1)C(=O)Nc1ccccc12`: the “Percent Effect” value was found to be -2.806%.

Take `Cc1nn(C(C)C)c(C)c1S(=O)(=O)Nc1ccc(C(=O)O)c(Cl)c1`: the “Percent Effect” value is 2.82%.

With `CCC(Nc1nc(C(C)C)nc2c1cnn2C)c1ccc(O)cc1` (stereo not given), the “Percent Effect” value was -13.26%.

Regarding `O=S(=O)(Nc1cnc(N2CCCC2)nc1)c1ccc(F)cc1F`, the “Percent Effect” value is on record as 5.953%.

Consider `CC(=O)Nc1c(C)noc1/C=C\c1ccc(S(=O)(=O)N2CCCC2)cc1`, for which the “Percent Effect” value worked out at 101.8%.

As to `CC(=O)N1CCOC(c2c(C(=O)NC(C)(C)C)sc3ccccc23)C1` (stereo not given), the “Percent Effect” value was found to be 161.4%.

Take `CC(C)CN(CC(O)c1ccccc1)C(=O)NC(C)C` (stereo not given): the “Percent Effect” value was found to be 126.3%.

As to `c1ccc2[nH]c(C3CCN(Cc4nnc(C5CC5)o4)CC3)cc2c1`, the “Percent Effect” value amounted to 10.45%.

In the case of `CC(NC(=O)NCCS(C)(=O)=O)c1ccc2c(c1)CCC(=O)N2` (stereo not given), the “Percent Effect” value was determined as 98.04%.

On to `Cc1cccc(-c2ccc(C(=O)NCC3CCOC3)c(=O)[nH]2)c1` (stereo not given), for which the “Percent Effect” value came out at 2.342%.

As to `c1cc(CN2CCc3cncnc3C2)c2c(c1)OCCO2`, the “Percent Effect” value amounted to 51.63%.

In the case of `O=c1[nH]nc(CNc2ncc(Cl)cn2)[nH]1`, the “Percent Effect” value is on record as -6.867%.

Consider `COC1CCCN(Cc2nc(Cc3ccccc3F)no2)C1` (stereo not given), for which the “Percent Effect” value was -1.199%.

For `O=S(=O)(N1CCCCC1)N1CCC(Oc2cnccn2)CC1`, the “Percent Effect” value was 106.7%.

Regarding `COc1ncccc1C(=O)Nc1ccccc1-c1ccc(=O)n(C)n1`, the “Percent Effect” value was found to be -13.19%.

On to `O=C(NCCNc1ncccn1)C1CCN(c2ncccn2)CC1`, for which the “Percent Effect” value was -3.346%.

Turning to `COc1ccc(C)cc1C(C(=O)O)N1CCN(Cc2ccccn2)CC1` (stereo not given), the “Percent Effect” value is -8.065%.

Consider `Cc1cc2c(cc1Cl)C=CC1(CCN(C(=O)N3CCOCC3)CC1)O2`, for which the “Percent Effect” value amounted to 95%.

As for `O=C(c1cc(-c2ccccc2)nc2onc(C3CC3)c12)N1CC[C@H](O)C1`, the “Percent Effect” value is on record as -0.1163%.
